Test results: PubChem BioAssay AID1985 (Southern Research Specialized Biocontainment Screening …, 2009)
The whole screen tested about 2,300 compounds, of which about 1,000 (43%) were called active. The rule behind the calls is not given here. The set was probably picked from earlier hits. The list shows a part of the results. Results with a measured potency or affinity are listed apart.

Assay: PhoP regulon inhibitor project modified counter assay, GFP fluorescence readout, dose response (AID 1985)
Conditions: S. Typhi, 4 h; series mostly up to 150 µM; inhibition: at the top concentration

With `Cc1ccc(SCc2[nH]nc3c2C(c2cccnc2)C(C#N)=C(N)O3)cc1` (configuration not stated) as the compound, how does the “inhibition” value read?
The value was -10.8% (inactive).

Which “inhibition” value does the source give for `Nc1cc(N2CCOCC2)c(Cl)cc1[N+](=O)[O-]` here?
Its value is 5.58% (inactive).

With `C=C(C)Cn1c(SCC#N)nc2ccccc2c1=O` as the compound, how does the “inhibition” value read?
Its value is -7.42% (inactive).

With `COc1cccc(CNC23CC4CC(CC(C4)C2)C3)c1OCc1ccccc1` as the compound, how does the “inhibition” value read?
Its value is -24.5% (inactive).

Which “inhibition” value does the source give for `Cc1ccc(NC(=S)NCc2cccs2)cc1` here?
The value was 2.63% (inactive).

Which “inhibition” value does the source give for `Cc1ccc(NC(=S)NCc2cccnc2)cc1` here?
Its value is 33.4% (inactive).

Which “inhibition” value does the source give for `COc1cccc(CNS(=O)(=O)c2ccc3c(c2)NC(=O)CS3)c1` here?
The value was -14.7% (inactive).

For `CC(c1ccccc1)(c1ccccc1)c1ccncc1`, which “inhibition” value is on record?
Its value is 3% (inactive).

For `CC(C)SCc1nc2ccccc2[nH]1`, which “inhibition” value is on record?
Its value is -25.3% (inactive).

For `Nc1cncc(C(=O)O)c1`, which “inhibition” value is on record?
Its value is 0.69% (inactive).

For `C/C(=N\NC(=O)COc1ccccc1[N+](=O)[O-])c1cccs1`, which “inhibition” value is on record?
The value was -1.26% (inactive).

Which “inhibition” value does the source give for `CCCC(=NCc1ccccc1)C1=C(O)C(C(=O)OC)C(C)(C)CC1=O` (configuration not stated) here?
Its value is -20.1% (inactive).

Which “inhibition” value does the source give for `CN1C2=CC=CC=CC2=[N+](C)C12C=CC(=[N+]([O-])[O-])C=C2[N+](=O)[O-]` (configuration not stated) here?
The value was 5.18% (inactive).

For `Cc1cc(Br)cc2cn[nH]c12`, which “inhibition” value is on record?
The value was -9.69% (inactive).

With `O=C(Nc1ccccc1)Nc1cccc(Cl)c1` as the compound, how does the “inhibition” value read?
The value was 29.5% (inactive).

With `O=C(CCl)Nc1nccs1` as the compound, how does the “inhibition” value read?
The value was -39.9% (inactive).

With `CCCN1C(=O)c2ccc(C(=O)Nc3nccs3)cc2C1=O` as the compound, how does the “inhibition” value read?
The value was -2.62% (inactive).

For `O=C(COc1ccc2ccccc2c1)Nc1nccs1`, which “inhibition” value is on record?
Its value is 15.3% (inactive).

For `Cc1[nH]c(=O)[nH]c(=O)c1S(=O)(=O)N1CCCC(C(=O)NCc2ccc3c(c2)OCO3)C1` (configuration not stated), which “inhibition” value is on record?
Its value is 6.67% (inactive).

With `COc1ccc(NC(=O)N(CCc2ccccc2)Cc2cc3c(C)cc(C)cc3[nH]c2=O)cc1` as the compound, how does the “inhibition” value read?
The value was 1.31% (inactive).

Which “inhibition” value does the source give for `CCCOc1ccc(N2C(=O)C3C(C(C)C)NC4(C(=O)c5ccccc5C4=O)C3C2=O)cc1` (configuration not stated) here?
The value was -27.7% (inactive).

With `COc1ccc(OC)c(S(=O)(=O)N2CCC(C(=O)NCc3ccccc3OC)CC2)c1` as the compound, how does the “inhibition” value read?
The value was 5.13% (inactive).

With `O=C(NCc1ccccc1)c1ccc(CNc2c(N3CCCC3)c(=O)c2=O)cc1` as the compound, how does the “inhibition” value read?
The value was 10.7% (inactive).

For `Cc1ccc(C(C(=O)NCCc2ccccc2)N(C(=O)c2csnn2)C2CC2)o1` (configuration not stated), which “inhibition” value is on record?
Its value is -9.88% (inactive).

With `CCC(C)(c1ccc(C(=O)OC)s1)c1ccc(C(=O)OC)s1` as the compound, how does the “inhibition” value read?
Its value is -7.04% (inactive).

For `CN1C(=O)/C(=C2/C=Cc3ccccc3N2CCCS(=O)(=O)O)SC1=S`, which “inhibition” value is on record?
The value was 4.45% (inactive).

With `COc1ccccc1-n1c(SCC(=O)O)nnc1-c1ccc(S(=O)(=O)N2CCCCC2)cc1` as the compound, how does the “inhibition” value read?
Its value is -8.39% (inactive).

Which “inhibition” value does the source give for `O=C(Nc1ccc(F)cc1)C1CCC(CNc2c(N3CCCCC3)c(=O)c2=O)CC1` (configuration not stated) here?
Its value is 4.3% (inactive).

For `Cc1c(C(=O)N2CCN(Cc3ccccc3)CC2)sc2ncnc(N3CCOCC3)c12`, which “inhibition” value is on record?
The value was 8.11% (inactive).

Which “inhibition” value does the source give for `Oc1ccc(CN2CCN(c3ccccc3)CC2)c2cccnc12` here?
Its value is 15.8% (inactive).

With `CCCC(c1nnnn1Cc1ccc(OC)cc1)N1CCN(c2ccccc2OC)CC1` (configuration not stated) as the compound, how does the “inhibition” value read?
The value was -12.5% (inactive).

For `COc1ccccc1Oc1coc2c(CN3CCN(C)CC3)c(O)ccc2c1=O`, which “inhibition” value is on record?
The value was 14.4% (inactive).

Which “inhibition” value does the source give for `Oc1c(CN2CCOCC2)cc(COCc2ccccc2)c2cccnc12` here?
Its value is -18.9% (inactive).

For `N#C/C(=C\c1ccc(O)c(O)c1)C(=O)c1ccc(O)c(O)c1`, which “inhibition” value is on record?
The value was 29% (inactive).

For `COc1ccc(CNC(=O)CCC(=O)N2C[C@H]3C[C@H](C2)c2cccc(=O)n2C3)cc1`, which “inhibition” value is on record?
Its value is -4.17% (inactive).

With `CCOC(=O)Cc1nn(C)c(=O)c2ccccc12` as the compound, how does the “inhibition” value read?
Its value is -23.1% (inactive).

For `O=C(/C=C/c1c(F)cccc1Cl)N1CCOCC1`, which “inhibition” value is on record?
Its value is 17.3% (inactive).

For `COc1cc(OC)nc(NC(=O)C(C)C)n1`, which “inhibition” value is on record?
The value was -18.1% (inactive).

With `NC(=O)c1c(NC(=O)CSc2nc(N)cc(=O)[nH]2)sc2c1CCCC2` as the compound, how does the “inhibition” value read?
The value was 5.12% (inactive).

With `COCc1cc(=O)n2[nH]c(C)nc2n1` as the compound, how does the “inhibition” value read?
Its value is -4.12% (inactive).

Which “inhibition” value does the source give for `Nc1ccc(S(=O)(=O)Nc2ccc(Cl)nn2)cc1` here?
The value was 24.8% (inactive).

Which “inhibition” value does the source give for `CC1=C(c2ccccc2)SC2=NCCN21` here?
Its value is 14.3% (inactive).

Which “inhibition” value does the source give for `O=C(COc1ccc(Cl)cc1)N1CCCCC1` here?
The value was -7.26% (inactive).

For `CN(C)CCNC(=O)c1ccc(COc2ccc(Cl)cc2Cl)cc1`, which “inhibition” value is on record?
The value was 31.5% (inactive).

Which “inhibition” value does the source give for `O=C(NCc1cccnc1)c1ccc(COc2ccc(Cl)cc2)cc1` here?
Its value is -4.41% (inactive).

For `Clc1ccc(OCc2nn3c(C4CCCCC4)nnc3s2)c(Cl)c1`, which “inhibition” value is on record?
The value was -17.4% (inactive).

For `CC(=O)Nc1nc(C)c(-c2csc(Nc3ccc(O)cc3)n2)s1`, which “inhibition” value is on record?
The value was 4.57% (inactive).

Which outcome does the source give for `Cc1c(O)cccc1C(=O)N[C@@H](CSc1ccccc1)[C@H](O)CN1C[C@H]2CCCC[C@H]2C[C@H]1C(=O)NC(C)(C)C` here?
Its outcome is “inactive”.

For `CCc1nc(SCC(=O)NCCc2ccccc2)c2c(=O)n(C)c(=O)n(C)c2n1`, which “inhibition” value is on record?
The value was -18.8% (inactive).

Which “inhibition” value does the source give for `Cc1cc(=O)oc2c(CN(C)Cc3ccccc3)c(O)ccc12` here?
Its value is -8.93% (inactive).

Which “inhibition” value does the source give for `O=C(N/N=C\c1ccc(F)cc1)c1ccc(F)cc1` here?
The value was 11.9% (inactive).

Which “inhibition” value does the source give for `CC(C)CNC(CC(=O)O)c1ccccc1` (configuration not stated) here?
Its value is -0.97% (inactive).

With `CN(CCOc1ccc(Cl)cc1)CC(O)c1ccccc1` (configuration not stated) as the compound, how does the “inhibition” value read?
The value was 5.59% (inactive).

Which “inhibition” value does the source give for `CC(c1cccnc1)N(CCN(C)C)C(=O)Nc1ccc(Cl)c(Cl)c1` (configuration not stated) here?
The value was 16.1% (inactive).

With `CCS(=O)(=O)N1CCC(C(=O)NCc2cc(OC)ccc2OC)CC1` as the compound, how does the “inhibition” value read?
The value was 9.84% (inactive).

Which “inhibition” value does the source give for `CNC(CC(=O)c1ccc([N+](=O)[O-])cc1)C(Cl)(Cl)Cl` (configuration not stated) here?
The value was 38.9% (inactive).

Which “inhibition” value does the source give for `O=[N+]([O-])c1ccc(CN2CCSCC2)cc1` here?
Its value is 0.47% (inactive).
